This is a sample that favours compounds with a hit; in the whole collection about 12% have one here.
AmpC detergent – blocks E. coli AmpC beta-lactamase in detergent assay. P00811. AmpC hydrolysis of nitrocefin, absorbance 480 nm, 0.01% Triton. Potency, µM (series often up to 114 µM), inactives show top-dose activity change, negative = inhibition, hits mostly inhibitors. 370,000 tested, 0.041% active. AID 485294;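 also: 0% = no-compound wells and -100% = no-enzyme wells; nearly all actives have a fitted effect of over 25% in size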
Target sequence (P00811 whole entry, looked up): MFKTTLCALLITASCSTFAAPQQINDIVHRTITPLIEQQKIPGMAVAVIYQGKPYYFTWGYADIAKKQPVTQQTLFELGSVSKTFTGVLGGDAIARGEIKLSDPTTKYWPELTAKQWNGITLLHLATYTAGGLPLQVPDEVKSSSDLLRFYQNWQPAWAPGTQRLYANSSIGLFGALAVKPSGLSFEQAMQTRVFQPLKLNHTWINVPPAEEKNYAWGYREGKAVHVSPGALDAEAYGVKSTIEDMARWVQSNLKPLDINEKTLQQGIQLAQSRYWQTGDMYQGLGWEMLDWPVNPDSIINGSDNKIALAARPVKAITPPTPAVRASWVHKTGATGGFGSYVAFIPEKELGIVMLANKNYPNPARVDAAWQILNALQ
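20 mM phosphate pH 7.0 + 0.01% (detergent screen) or 0.0001% Triton X-100; 5.3 nM AmpC reagent; cpd preinc 15 min RT; nitrocefin (800 uM stock) to start; A480 q20 s × 4 min; Activity was normalised to no-enzyme and no-compound control wells.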
AmpC no deterg – inhibitors of E. coli AmpC beta-lactamase without detergent | AmpC nitrocefin hydrolysis, absorbance 480 nm, 0.0001% Triton | 330,000 tested, 0.52% active | Potency, µM (doses to about 57.1 µM), inactives show at the highest dose activity change, negative = inhibition, usual class: inhibitors;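 also: plate controls were no compound for no effect and no enzyme for full effect; nearly all actives have a fitted effect of over 20% in size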
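20 mM phosphate pH 7.0 + 0.01% (detergent screen) or 0.0001% Triton X-100; 5.3 nM AmpC reagent; cpd preinc 15 min RT; nitrocefin (800 uM stock) to start; A480 q20 s × 4 min; Activity was normalised to no-enzyme and no-compound control wells.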
Sm TGR inh – inhibitors of Schistosoma mansoni thioredoxin glutathione reductase; Q962Y6; purified TGR, DTNB reduction, TNB absorbance 405 nm; Potency, µM (highest dose often 114 µM), for inactives: at the highest dose activity change, negative = inhibition, usual class: inhibitors; 360,000 tested, 3% active; AID 485364; also: % is scaled to controls: 0 for no effect and ±100 for the full control effect; nearly all actives have a fitted effect of over 60% in size
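Kinetic colorimetric format: TGR-catalysed, NADPH-driven DTNB reduction monitored via TNB absorbance. Enzyme dispensed at 20 nM; compound exposure 15 min at room temperature before reaction start.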
Pf growth 48h – P. falciparum growth inhibition at 48 hours (one generation) | P. falciparum luciferase growth in erythrocytes, 48 h | Potency, µM (highest dose often 28.7 µM), for the others: at the highest dose activity change, negative = inhibition, actives largely listed as inhibitors | 310,000 tested, 5.9% active; also: % is scaled to controls: 0 for no effect and ±100 for the full control effect
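Growth was read as firefly luciferase luminescence after a 48 h, 37 C, 5% CO2 exposure of compounds to reporter-bearing P. falciparum cultures (0.1% parasitemia, 2% hematocrit final) in Albumax-supplemented RPMI 1640.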
Pf growth 96h – inhibits malaria parasite growth, 96 h; P. falciparum luciferase reporter growth, 96 h; Potency, µM (doses to about 28.7 µM), for the others: at the highest dose activity change, negative = inhibition, most hits filed as inhibitors; 320,000 tested, 6.9% active; also: % is scaled to controls: 0 for no effect and ±100 for the full control effect
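Two-generation exposure (96 h) targets delayed-death phenotype. Reporter parasites carrying integrated firefly luciferase, in red cells at 2% hematocrit and 0.05% parasitemia final, kept at 37 C, 5% CO2; luminescence loss indicates inhibition.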
SARS PLP yeast – SARS-CoV PLP inhibition in yeast; S. cerevisiae expressing SARS-CoV PLpro, growth rescue; Potency, µM (doses to about 32.9 µM), for the others: at the highest dose activity, positive = growth rescue, actives largely listed as activators; 330,000 tested, 0.19% active; AID 485353; calls by dose curve; also: 0% is about no effect; nearly all actives have a fitted effect of over 55% in size
Starred values were filed as active, the others as inactive; u = inconclusive; x = no result given; [ ] = remark or other dose. Unless noted, calls follow the shape of the dose curve; as a rule, active = well fitted curve in the direction sought with a large enough effect; inconclusive = small, poorly fitted or top-dose-only effect, or another doubt; inactive = no such curve, though single readings can be large; an effect the other way counts as inactive or inconclusive. Potency is read from the fitted curve at half-maximal effect.

SMILES	AmpC detergent	AmpC no deterg	Sm TGR inh	Pf growth 48h	Pf growth 96h	SARS PLP yeast
COc1ccc(/C=N/NC(=O)c2ccncc2)cc1CN1CCN(c2ccc(F)cc2)CC1	-1%	-16%	0%	-2%	3.7µM*	2%
Cn1c(CN2CCN(S(C)(=O)=O)CC2)nc2cc([N+](=O)[O-])ccc21	-8%	-12%	8%	25%	25%	1%
Cc1cccc(OCC(=O)NNc2c3ccccc3nc3ccccc23)c1	0%	-22%	5%	u	3.7µM*	-5%
CC(C)c1nnc(NC(=O)C2CCCN2C(=O)Nc2cccc(Cl)c2)s1 (stereo unspecified)	-3%	-11%	-7%	39%	0%	1%
CC1N=C2c3ccccc3N=C(SCC(=O)NCc3ccc(Cl)cc3)N2C1=O (stereo unspecified)	15%	x	11%	x	x	x
Cc1ccc(CSC2=NC(C)(C)Nc3ccccc32)c(C)c1	3%	x	-9%	x	x	x
O=C(O)c1ccc(N=Cc2c(O)ccc3ccccc23)cc1	-10%	-25%	u	-10%	u	12%
COc1ccc(C)cc1N(C(=O)c1snc(C(N)=O)c1N)C(C(=O)NC1CCCCC1)c1ccc(C)o1 (stereo unspecified)	-11%	34%	-9%	9.3µM*	u	-6%
CN(Cc1cnccn1)Cc1c(C(=O)N2CCc3ccccc3C2)nc2ccc(Cl)cn12	-2%	84%	-20%[57.1 µM]	12µM*	u	0%
CCCSc1nc2c(c(=O)[nH]1)C(c1ccc(F)cc1F)CC(=O)N2 (stereo unspecified)	1%	x	-3%	x	x	x
CCOC(=O)c1cc(-c2ccc(C)cc2)n(CC(=O)NC2CCCCCC2)c1C	-5%	x	7%	x	x	x
CCOC(=O)C(=CNc1ccccc1C)C(=O)OCC	-6%	-2%	-7%	-8%	17%	-3%
COc1ccc(Cl)cc1NC(=O)C1CCCN(c2ncnc3c2nc2n3CCCCC2)C1 (stereo unspecified)	0%	3%	-8%	u	u	-1%
COc1ccc(-n2c(-c3ccc(Cl)cc3)c[n+]3c2CCCCC3)cc1	-13%	1%	-1%	1µM*	0.47µM*	1%
O=C(Nc1ccsc1C(=O)O)c1ccccc1	-2%	-8%	0%	14%	36%	-1%
CC(C)(C)C(C(Oc1ccc(Cl)cc1)n1cncn1)n1nnnc1C(c1cccc(Cl)c1)N1CCCCC1 (stereo unspecified)	u	2%	-1%	1.9µM*	2.1µM*	-63%
CCOc1ccc(Nc2oc(-c3ccco3)nc2C#N)cc1	-12%	-28%	-2%	-15%	u	-10%
CN[C@H]1[C@@H](O)[C@@H](NC)[C@@H]2O[C@@]3(O)C(=O)C[C@@H](C)O[C@H]3O[C@H]2[C@H]1O	x	x	x	5%[12.8 µM]	5%[12.8 µM]	x
O=C(O)/C=C/C(=O)Nc1ccccc1SC(F)(F)C(F)(F)C(F)(F)F	-2%	-22%	45µM*	0%	24%	-5%
Oc1cccc(/C=N/NC(=S)Nc2cccnc2)c1O	-4%	32µM*	-10%	0.083µM*	u	-12%
CCn1c(SCC(=O)Nc2cc(C)on2)nc2sc(C)c(C)c2c1=O	6%	-16%	-4%	11%	12µM*	1%
Cn1c(SCC(=O)N2CCCCC2)nnc1-c1ccc(S(=O)(=O)N2CCOCC2)cc1	-11%	-17%	5%	-1%	13µM*	12%
CCCOc1c(Cl)cc(C(=O)N(Cc2cccc(OC)c2)C2CCS(=O)(=O)C2)cc1Cl (stereo unspecified)	20%	x	8%	x	x	x
CCN(CC)[C@@H](C)CN1c2ccccc2Sc2ccccc21	x	x	x	-26%[12.8 µM]	6.4µM*	x
O=C(c1cc([N+](=O)[O-])ccc1Cl)N1CCN(c2ccccc2)CC1	-14%	-9%	-16%	29%	-1%	u
Cc1cc(OCC(=O)NC2CC2)c2c(C)cc(=O)oc2c1	-2%	-10%	-1%	-12%	4%	2%
N/C(Cn1cncn1)=N\NC(=O)C(=O)Nc1cccc(C(F)(F)F)c1	-4%	-13%	-4%	12%	39%	2%
Cc1c(CN2CCCC(C)C2)c(O)n(CCO)c(=O)c1C#N (stereo unspecified)	1%	-3%	0%	5%	38%	1%
CCOc1ccccc1CNC(=O)c1ccc(CS(=O)Cc2cccc(Cl)c2)o1 (stereo unspecified)	20%	x	u	x	x	x

Source: PubChem (National Center for Advancing Translational Sciences (NCATS))
